Inconclusive results are not listed. Calls of active or inactive are those of the source. How the source made its calls: active means hit-call score of the fitted dose curve at least 0.9, where 1 is the maximum; inconclusive means response in the unintended direction; inactive means score below 0.9.
target: sheep Cyclooxygenase-2 (Cox2), PTGS2 (gene 443460) (UniProt P79208); test: NVS_ENZ_oCOX2: NovaScreen (NVS) Enzymatic Assay for sheep Cyclooxygenase-2 (Cox2) (AID 2283231)
Method in brief: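 Colorimetric absorbance read-out of COX activity, taken 0.66 hour post-dosing, using native protein from sheep placenta. Single-concentration duplicate screen (25 uM), then singleton concentration-response up to 50 uM for actives.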

Sequence of sheep Cyclooxygenase-2 (Cox2), PTGS2 (gene 443460) (P79208 whole entry, looked up): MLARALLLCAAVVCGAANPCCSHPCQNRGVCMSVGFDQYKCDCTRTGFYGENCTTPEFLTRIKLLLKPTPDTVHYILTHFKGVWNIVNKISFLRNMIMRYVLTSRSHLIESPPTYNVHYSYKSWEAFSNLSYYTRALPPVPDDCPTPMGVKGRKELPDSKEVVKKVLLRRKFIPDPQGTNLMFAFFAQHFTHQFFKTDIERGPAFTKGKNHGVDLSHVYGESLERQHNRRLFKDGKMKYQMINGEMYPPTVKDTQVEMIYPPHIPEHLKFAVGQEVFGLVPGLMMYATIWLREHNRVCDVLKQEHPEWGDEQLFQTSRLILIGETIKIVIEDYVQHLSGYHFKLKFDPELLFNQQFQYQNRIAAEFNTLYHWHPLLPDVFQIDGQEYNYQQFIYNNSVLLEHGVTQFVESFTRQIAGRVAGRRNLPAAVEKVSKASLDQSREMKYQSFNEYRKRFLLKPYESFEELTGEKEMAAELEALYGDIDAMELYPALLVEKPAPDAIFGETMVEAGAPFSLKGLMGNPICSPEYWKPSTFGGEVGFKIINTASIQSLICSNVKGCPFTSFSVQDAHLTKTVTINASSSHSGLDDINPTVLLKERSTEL

AC50, active:
C[C@](N)(Cc1ccc(O)c(O)c1)C(=O)O 6.83 µM, CCOC(=O)c1ccc(C2CCC(NC[C@H](O)COc3ccc(O)c(NS(C)(=O)=O)c3)CC2)cc1 (stereo partly drawn) 8.48 µM, CCCCCCc1ccc(O)cc1O 11 µM

outcome, inactive:
Cc1ccc(C)c(O)c1

target: rat Constitutive Nitric Oxide Synthase (CNOS), Nos1 (gene 24598) (UniProt P29476); test: NVS_ENZ_rCNOS: NovaScreen (NVS) Enzymatic Assay for rat Constitutive Nitric Oxide Synthase (CNOS) (AID 2283236)
Sequence (P29476 whole entry, looked up): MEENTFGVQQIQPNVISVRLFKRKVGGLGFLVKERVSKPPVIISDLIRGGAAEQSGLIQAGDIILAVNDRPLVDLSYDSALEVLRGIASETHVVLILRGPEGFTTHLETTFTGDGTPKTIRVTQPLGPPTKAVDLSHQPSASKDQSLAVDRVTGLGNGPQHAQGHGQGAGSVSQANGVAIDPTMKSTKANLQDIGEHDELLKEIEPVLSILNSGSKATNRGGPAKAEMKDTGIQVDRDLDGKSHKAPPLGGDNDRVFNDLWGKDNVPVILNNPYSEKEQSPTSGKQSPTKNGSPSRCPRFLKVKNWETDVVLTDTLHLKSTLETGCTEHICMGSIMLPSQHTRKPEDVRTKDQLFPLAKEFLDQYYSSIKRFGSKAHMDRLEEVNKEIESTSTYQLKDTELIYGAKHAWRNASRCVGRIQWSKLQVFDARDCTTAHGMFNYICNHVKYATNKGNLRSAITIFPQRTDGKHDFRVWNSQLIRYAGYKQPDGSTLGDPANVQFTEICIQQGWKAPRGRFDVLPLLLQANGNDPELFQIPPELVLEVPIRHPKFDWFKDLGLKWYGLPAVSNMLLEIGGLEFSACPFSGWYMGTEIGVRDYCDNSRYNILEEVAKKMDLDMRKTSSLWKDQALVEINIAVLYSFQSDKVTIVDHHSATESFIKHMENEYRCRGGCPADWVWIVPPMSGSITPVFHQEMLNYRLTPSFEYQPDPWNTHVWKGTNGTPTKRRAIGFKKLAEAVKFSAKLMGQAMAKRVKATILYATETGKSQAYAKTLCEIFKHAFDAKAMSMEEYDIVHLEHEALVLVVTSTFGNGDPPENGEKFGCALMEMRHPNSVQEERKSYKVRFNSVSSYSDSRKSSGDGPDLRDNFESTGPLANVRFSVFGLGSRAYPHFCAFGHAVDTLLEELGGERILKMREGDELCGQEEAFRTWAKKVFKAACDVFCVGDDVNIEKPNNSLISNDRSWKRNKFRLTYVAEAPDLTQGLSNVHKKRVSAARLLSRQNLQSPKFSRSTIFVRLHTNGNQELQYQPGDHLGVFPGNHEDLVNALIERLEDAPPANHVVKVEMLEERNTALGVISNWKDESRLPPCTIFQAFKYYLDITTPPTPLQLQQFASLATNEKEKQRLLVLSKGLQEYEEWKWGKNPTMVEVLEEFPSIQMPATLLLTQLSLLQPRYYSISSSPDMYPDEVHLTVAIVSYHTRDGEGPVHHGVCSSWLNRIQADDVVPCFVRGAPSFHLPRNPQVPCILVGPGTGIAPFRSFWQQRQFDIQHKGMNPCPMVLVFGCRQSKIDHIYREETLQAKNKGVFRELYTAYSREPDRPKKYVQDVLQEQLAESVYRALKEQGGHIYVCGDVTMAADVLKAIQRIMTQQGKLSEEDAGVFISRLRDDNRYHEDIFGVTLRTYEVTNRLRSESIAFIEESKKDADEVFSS
Method in brief: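 Enzyme activity in rat brain membrane preparation, read 1 h after dosing by filter-based radiometric scintillation counting. Primary screen in duplicate at 25 uM; actives (e.g., ≥30% inhibition) then run in concentration-response up to 50 uM.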

outcome, inactive:
CC(C)=CCCC(C)CCO (stereo not drawn), CC/C(=C\C(=N/O)C(N)=O)C(C)[N+](=O)[O-] (stereo not drawn), O=c1[nH]c2ccc(S(=O)CCN3CCC(Cc4ccc(F)cc4)CC3)cc2o1 (stereo not drawn), CC1=CC(=O)CC(C)(C)C1, CC(C)=CCCC(C)=CC=O

AC50, active:
CC1(C)C(=O)N(Br)C(=O)N1Br 12.2 µM

target: sheep Cyclooxygenase-1 (Cox1), PTGS1 (gene 443551) (UniProt P05979); test: NVS_ENZ_oCOX1: NovaScreen (NVS) Enzymatic Assay for sheep Cyclooxygenase-1 (Cox1) (AID 2283239);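 further: actives reduce cyclooxygenase activity so potencies are for inhibitors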
Sequence (P05979 whole entry, looked up): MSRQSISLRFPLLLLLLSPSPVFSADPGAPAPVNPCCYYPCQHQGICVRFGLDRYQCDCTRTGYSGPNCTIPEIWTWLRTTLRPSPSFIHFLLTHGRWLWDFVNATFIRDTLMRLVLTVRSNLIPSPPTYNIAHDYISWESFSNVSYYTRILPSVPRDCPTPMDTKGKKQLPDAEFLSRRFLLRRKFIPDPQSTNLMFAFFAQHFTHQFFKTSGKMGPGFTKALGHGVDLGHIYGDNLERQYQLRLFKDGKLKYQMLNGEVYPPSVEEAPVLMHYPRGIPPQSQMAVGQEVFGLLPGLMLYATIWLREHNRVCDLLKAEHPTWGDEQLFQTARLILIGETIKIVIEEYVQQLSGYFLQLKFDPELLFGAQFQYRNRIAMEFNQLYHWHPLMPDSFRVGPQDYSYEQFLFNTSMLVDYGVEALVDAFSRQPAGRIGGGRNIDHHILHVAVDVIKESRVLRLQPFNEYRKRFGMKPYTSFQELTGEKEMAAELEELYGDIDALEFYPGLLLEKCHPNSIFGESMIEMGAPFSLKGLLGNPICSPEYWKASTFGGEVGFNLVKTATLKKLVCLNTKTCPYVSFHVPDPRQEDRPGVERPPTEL
Method in brief: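 Tested in duplicate at 25 uM, then in concentration series if active, against seminal vesicle extract from sheep. Enzyme activity was measured colorimetrically at 0.66 hour and normalised to DMSO.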

AC50, active:
CC(C)=CCCC(C)CCO (stereo not drawn) 21.6 µM, Nc1nc2ncc(CNc3ccc(C(=O)N[C@@H](CCC(=O)O)C(=O)O)cc3)nc2c(=O)[nH]1 11 µM, C[C@](N)(Cc1ccc(O)c(O)c1)C(=O)O 2.33 µM, CCOC(=O)c1ccc(C2CCC(NC[C@H](O)COc3ccc(O)c(NS(C)(=O)=O)c3)CC2)cc1 (stereo partly drawn) 15.2 µM, CCCCCCc1ccc(O)cc1O 5.25 µM

outcome, inactive:
CCc1cc(SCc2sc(-c3ccc(C(F)(F)F)cc3)nc2CN2CCN(c3ccc(OC)cc3)CC2)ccc1OCC(=O)O, Oc1ccc2c(c1)-c1ccccc1C2, O=C1OC(=O)C2C3C=CC(C3)C12 (stereo not drawn), COCCOCCOCCOC, Cc1ccc(C)c(O)c1

test system: bovine Angiotensin II Receptor Type 2 (AT2), gene 407157; test: NVS_GPCR_bAT2: NovaScreen (NVS) G Protein-Coupled Receptor Assay for bovine Angiotensin II Receptor Type 2 (AT2) (AID 2283240)
Method in brief: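 Radioligand displacement on bovine cerebellar membranes, 1 hour incubation, filter-based scintillation counting; loss of signal vs DMSO. Duplicate single-point screen at 25 uM, then concentration-response to 50 uM maximum.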

AC50, active:
COc1ccc(/C=C/S(=O)(=O)NC(=O)c2ccc(C)cc2Cl)cc1 15.2 µM, O=C(NS(=O)(=O)/C=C/c1ccccc1)c1ccc(F)cc1Cl 15 µM

outcome, inactive:
CNS(=O)(=O)c1cc(C(=O)N2CCC(CCN3C4CCC3CC(n3c(C)nc5ccccc53)C4)(c3cccc(F)c3)CC2)c(Cl)cc1F (stereo not drawn)

target: bovine Dopamine Receptor (DR), Non-selective Binding, DRD1 (gene 281125) (UniProt Q95136); test: NVS_GPCR_bDR_NonSelective: NovaScreen (NVS) G Protein-Coupled Receptor Assay for bovine Dopamine Receptor (DR), Non-selective Binding (AID 2283241)
Sequence (Q95136 whole entry, looked up): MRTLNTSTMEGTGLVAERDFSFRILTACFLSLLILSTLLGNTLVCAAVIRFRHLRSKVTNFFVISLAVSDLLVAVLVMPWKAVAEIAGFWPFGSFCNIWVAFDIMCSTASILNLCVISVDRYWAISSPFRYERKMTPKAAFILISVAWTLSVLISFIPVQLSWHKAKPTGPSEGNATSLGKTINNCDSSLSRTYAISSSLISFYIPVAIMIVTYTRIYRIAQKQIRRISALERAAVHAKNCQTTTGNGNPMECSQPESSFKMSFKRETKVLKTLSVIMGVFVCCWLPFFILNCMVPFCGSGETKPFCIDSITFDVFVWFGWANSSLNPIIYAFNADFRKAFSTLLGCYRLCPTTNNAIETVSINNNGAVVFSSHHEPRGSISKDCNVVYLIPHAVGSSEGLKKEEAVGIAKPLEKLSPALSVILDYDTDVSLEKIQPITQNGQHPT
Description: NVS_GPCR_bDR_NonSelective is a biochemical, single-readout assay that uses extracted gene-proteins from Bovine striatal membranes in a tissue-based cell-free assay. Measurements were taken 1 hour after chemical dosing in a 48-well plate.NVS_GPCR_bDR_NonSelective is one of one assay component(s) measured or calculated from the NVS_GPCR_bDR_NonSelective assay. It is designed to make measurements of radioligand binding, a form of binding reporter, as detected with scintillation counting signals by Filter-based radiodetection technology.Data from the assay component NVS_GPCR_bDR_NonSelective was analyzed into 1 assay endpoint. This assay endpoint, NVS_GPCR_bDR_NonSelective, was analyzed in the positive analysis fitting direction relative to DMSO as the negative control and baseline of activity. Using a type of binding reporter, loss-of-signal activity can be used to understand changes in the binding as they relate to the gene DRD1. Furthermore, this assay endpoint can be referred to as a primary readout, because the performed assay has only produced 1 assay endpoint. To generalize the intended target to other relatable targets, this assay endpoint is annotated to the gpcr intended target family, where the subfamily is rhodopsin-like receptor.
Binding assays used specific radioligands (tritiated, iodinated) with non-radioactive competitive displacement ligands in agonist or antagonist protocols (as indicated) and various reference compounds and inhibitors to titrate specific binding to receptors and transporters. Most enzyme assays (CYPs, kinases, phosphatases, proteases, HDACs) used recombinant protein and specific substrates (fluorescence mostly, some colorimetric and radioactive) and inhibitors, followed by a biochemical separation of substrate and product. All assays for the biochemical HTS were initially run in duplicate at a single concentration (10 uM for CYP450 assays and 25 uM for all others). […] Each assay was run with positive and negative controls, and concurrent controls on every plate. The follow-up (secondary) screen tested active chemical-pairs in concentration series, as well as a few additional assays not tested in the primary screen, some selected negative inactives, and several cases re-run in the concentration series for confirmatory purposes.

AC50, active:
CCCN(C1CCN(C(=O)C2CCNCC2)CC1)[C@@H]1CCc2ccc(OC)cc2C1 8.91 µM, CCn1nc(Cc2ccccc2)cc1C1CCN(C[C@H]2C[C@H](N(C)[C@@H](C(=O)O)C(C)C)C[C@@H]2c2cccc(F)c2)CC1 18.6 µM, Cc1[nH]cnc1C[C@H]1CCc2c(C)c3ccccc3n2C1=O 8.58 µM, O=c1[nH]c2ccc(S(=O)CCN3CCC(Cc4ccc(F)cc4)CC3)cc2o1 (stereo not drawn) 6.78 µM, CCOC(=O)c1ccc(C2CCC(NC[C@H](O)COc3ccc(O)c(NS(C)(=O)=O)c3)CC2)cc1 (stereo partly drawn) 1.24 µM
